# Inconclusive results are not listed. Calls of active or inactive are those of the source. Rule for the calls: active = hit-call score of the fitted dose curve at least 0.9, where 1 is the maximum; inconclusive = response in the unintended direction; inactive = score below 0.9.
# Experiments:
# [1] = TOX21_p53_BLA_p4_viability: Viability Assessment in the Tox21 HCT-116 p53 Agonism Beta-lactamase Assay, Phase 4 (AID 2283597);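 note: hits lower the luminescence signal meaning cytotoxicity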
# Procedure, shortened: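 Readout: ATP luminescence (CellTiter-Glo), measured 30 min after reagent addition at RT. The reagent followed a 2 h CCF4-AM incubation, and the cells had been exposed to compound for 16 h at 37C.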
# [2] = target: Cellular tumor antigen p53 (Homo sapiens) (UniProt P04637); assay: TOX21_p53_BLA_p5_ratio: Tox21 HCT-116 p53 Agonism Beta-lactamase Assay, Ratio, Phase 5 (AID 2283599)
# Procedure, shortened: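 Beta-lactamase reporter ratio (blue 460 nm over green 530 nm, 405 nm excitation) after 2 h CCF4-AM loading, in HCT-116 cells exposed 16 h at 37 C to compounds pinned at 217-fold dilution. Increases relative to DMSO baseline scored.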
# [3] = target: Cellular tumor antigen p53 (Homo sapiens) (UniProt P04637); assay: TOX21_p53_BLA_p4_ratio: Tox21 HCT-116 p53 Agonism Beta-lactamase Assay, Ratio, Phase 4 (AID 2283601)
# Procedure, shortened: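 Signal is the blue/green (460nm/530nm) ratio of cleaved versus uncleaved CCF4-AM substrate, read after 2 h substrate loading. Cells were HCT116 carrying the p53-responsive beta-lactamase reporter, dosed 16 h at 37C, 5% CO2; CellTiter-Glo measured in parallel.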
# [4] = target: Cellular tumor antigen p53 (Homo sapiens) (UniProt P04637); assay: TOX21_p53_BLA_p3_ratio: Tox21 HCT-116 p53 Agonism Beta-lactamase Assay, Ratio, Phase 3 (AID 2283596)
# Procedure, shortened: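 Cells were seeded at 4000/well, rested 5 h at 37C, then dosed with DMSO compound solutions (217-fold dilution) for 16 h. CCF4-AM substrate was loaded for 2 h at room temperature, and the 460/530 nm emission ratio was fitted for gain of signal versus DMSO.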
# [5] = TOX21_p53_BLA_p5_viability: Viability Assessment in the Tox21 HCT-116 p53 Agonism Beta-lactamase Assay, Phase 5 (AID 2283600)
# Procedure, shortened: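 Workflow: seed 4000 cells per well, wait 5 h, add compounds (DMSO, 217-fold dilution), incubate 16 h, load CCF4-AM 2 h, add CellTiter-Glo, read luminescence after 30 min.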
# Sequence of Cellular tumor antigen p53 (Homo sapiens) (P04637 whole entry, looked up): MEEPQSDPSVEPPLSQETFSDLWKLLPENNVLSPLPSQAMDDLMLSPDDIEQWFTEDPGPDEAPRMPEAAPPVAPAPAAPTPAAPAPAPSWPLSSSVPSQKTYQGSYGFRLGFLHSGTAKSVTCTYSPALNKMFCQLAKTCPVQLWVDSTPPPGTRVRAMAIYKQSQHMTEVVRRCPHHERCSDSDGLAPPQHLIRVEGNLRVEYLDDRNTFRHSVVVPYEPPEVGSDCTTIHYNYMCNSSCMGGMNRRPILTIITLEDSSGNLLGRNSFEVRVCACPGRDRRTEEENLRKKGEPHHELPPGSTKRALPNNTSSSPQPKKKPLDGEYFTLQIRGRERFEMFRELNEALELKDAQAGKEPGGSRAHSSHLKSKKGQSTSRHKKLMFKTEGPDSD
structure (smiles),measurement,setting,value
Cc1cccc(C)c1NC(=O)CN1CCCC1,outcome,[1],inactive
same,outcome,[2],inactive
same,outcome,[3],inactive
COc1ccc(CN(CCN(C)C)c2ncccn2)cc1,outcome,[4],inactive
same,outcome,[3],inactive
NC(=O)Oc1ccc(Cc2ccccc2)cc1,outcome,[1],inactive
CC(C(=O)O)c1ccc(CC2CCCC2=O)cc1 (configuration not stated),outcome,[1],inactive
same,outcome,[2],inactive
same,outcome,[5],inactive
same,outcome,[3],inactive
C=CCC=CC,outcome,[1],inactive
same,outcome,[5],inactive
same,outcome,[3],inactive
O=C(O)C=Cc1ccc(C=CC(=O)O)cc1,outcome,[1],inactive
NC(=O)c1cn(Cc2c(F)cccc2F)nn1,outcome,[1],inactive
same,outcome,[5],inactive
same,outcome,[3],inactive
CCC(=O)CC,outcome,[1],inactive
Cc1ccc(C=O)cc1C,outcome,[1],inactive
same,outcome,[2],inactive
same,outcome,[5],inactive
CCC(C)(Oc1ccc(C2(c3ccc(OC(C)(CC)C(=O)O)cc3)CCCCC2)cc1)C(=O)O (configuration not stated),outcome,[1],inactive
same,outcome,[2],inactive
c1cnc2cc3c(cc2n1)[C@@H]1CNC[C@H]3C1,outcome,[2],inactive
same,outcome,[3],inactive
CC(C)CCC[C@@H](C)[C@H]1CC(=O)C2=C3CC[C@H]4C[C@@H](O)CC[C@]4(C)[C@H]3CC[C@@]21C,outcome,[2],inactive
same,outcome,[5],inactive
same,outcome,[3],inactive
Cc1ccc(CO)cc1,outcome,[2],inactive
same,outcome,[5],inactive
same,outcome,[3],inactive
Cc1onc(-c2c(Cl)cccc2Cl)c1C(=O)N[C@@H]1C(=O)N2[C@@H]1SC(C)(C)[C@@H]2C(=O)O,outcome,[5],inactive
CC(C)CCOC(=O)C=Cc1ccccc1,outcome,[2],inactive
same,outcome,[5],inactive
Nc1nc(CC(=O)O)cs1,outcome,[1],inactive
same,outcome,[3],inactive
Cc1ccc2cccnc2c1,outcome,[2],inactive
same,outcome,[5],inactive
same,outcome,[3],inactive
CC(C)C(=O)c1c(C(C)C)nn2ccccc12,outcome,[2],inactive
same,outcome,[3],inactive
C[C@H](O)C(=O)Nc1c(I)c(C(=O)NC(CO)CO)c(I)c(C(=O)NC(CO)CO)c1I,outcome,[2],inactive
same,outcome,[5],inactive
same,outcome,[3],inactive
CCCCCC[C@@H](O)C/C=C\CCCCCCCC(=O)OC,outcome,[2],inactive
same,outcome,[5],inactive
CCCCC(=O)N(Cc1ccc(-c2ccccc2-c2nn[nH]n2)cc1)[C@@H](C(=O)O)C(C)C,outcome,[2],inactive
CN[C@H]1CCc2cc(OC)c(OC)c(OC)c2-c2ccc(OC)c(=O)cc21,outcome,[2],inactive
same,outcome,[3],inactive
Cc1ccnc(NS(=O)(=O)c2ccc(N)cc2)n1,outcome,[2],inactive
same,outcome,[5],inactive
same,outcome,[3],inactive

# Reference: PubChem BioAssay (EPA / NIEHS)
